EWS-Fli block: inhibitors of EWS/Fli oncoprotein transcriptional activity. 0.67% of 350,000 active. inhibition, % at 12.6 µM. AID 651661. A673 NR0B1-luciferase reporter, viability-normalised;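 active = mean inhibition of at least 50% after viability correction, with every replicate also passing that limit; inconclusive = mean reaches 50% but only one of two replicates passes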;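 note: firefly luciferase signal divided by Alamar Blue viability fluorescence both relative to DMSO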
PGC1a acetyl inh: modulators of PGC1a acetylation | 0.17% of 350,000 active | U2OS PGC1a acetylation, AlphaScreen anti-acetyl-lysine; with virally co-expressed GCN5 acetyltransferase | inhibition, % at 15.6 µM;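 active = every replicate shows inhibition of at least 40%; inconclusive = mean inhibition at least 40% but some replicate below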
rRNA inh HTS: selective bacterial rRNA inhibition in E. coli; 1.6% of 350,000 active; GFP signal change (wild-type ribosome), % (test concentration not listed); E. coli WT GFP vs humanized-ribosome RFP mutants, fluorescence, 24 h; stronger effect = lower value; DMSO median 0, no signal -100;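 active = significant combined selectivity score with lowered wild-type GFP, culture density cut under 30%, mutant RFP and density less affected; inactive = any of these conditions unmet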
PAX8 reporter: PAX8 transcriptional activity inhibition; RMG-I TPO-luciferase reporter, SteadyGlo, 24 h; inhibition, % at 12.6 µM; 1.2% of 360,000 active;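 active = mean replicate inhibition at least 60% with every replicate also reaching 60%; inconclusive = only one of the two criteria is met; inactive = mean below 60% and not all replicates reaching 60%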;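 note: luciferase light reporting Pax8 driven TPO promoter activity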
LGR2 inh: blocks bursicon-induced cAMP signaling via Drosophila LGR2 | HEK293 LGR2, CRE-luciferase, bursicon-stimulated, 4 h | inhibition, % at 9.99 µM | 0.35% of 380,000 active | AID 720647;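 active = drop in luminescence signal, shown as inhibition above about 50% in the replicate tests, limit read from the data, passing the limit was not always enough; inconclusive = probably only some replicates passing the limit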;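 note: agonist challenge used bursicon conditioned medium at about half maximal strength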
SIRT5 inh: sirtuin-5 (human) deacylase inhibition; 1.1% of 330,000 active; inhibition, % at 15 µM; Purified SirT5, succinyl-peptide AMC, trypsin-coupled fluorescence; in the data active = inhibition above about 15%; inconclusive = no clear call, values can overlap the other calls
Target sequence (Q9NXA8 whole entry, looked up): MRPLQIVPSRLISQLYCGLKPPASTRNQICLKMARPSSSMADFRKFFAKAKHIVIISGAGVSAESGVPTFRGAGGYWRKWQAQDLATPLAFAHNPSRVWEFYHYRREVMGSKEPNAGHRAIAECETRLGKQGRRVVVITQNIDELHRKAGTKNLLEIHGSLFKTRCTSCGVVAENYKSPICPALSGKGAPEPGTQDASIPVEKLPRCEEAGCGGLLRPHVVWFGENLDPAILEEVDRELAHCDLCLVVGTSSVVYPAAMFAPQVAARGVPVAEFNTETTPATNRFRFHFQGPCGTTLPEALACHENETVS
DNA binding: DNA binding small molecules; 2% of 640 active; AC35, µM (top dose mostly 68 µM); salmon sperm DNA acridine orange fluorescence polarization; shares compounds with EWS-Fli block;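 active = fitted curve reaches a 35% signal fall AC35 below twice the sample's top valid tested dose, actives reach about 48 µM in these data; inactive = the rest, including activity in the rising direction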;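 note: lower polarization ratio signals compound binding to DNA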
C2C12 COX5a inh: C2C12 myotube COX5a expression inhibition. shares compounds with PGC1a acetyl inh. AID 743461. maximal activity, %. 45 tested, under 10 active. C2C12 myotubes PGC-1a adenovirus, COX5a qPCR;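 active = fitted dose curve reaching 40% activity at or below the highest valid dose tested; inconclusive = flat fit between 30% and 70%, or an unusable fit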
AID743468: change in PGC-1a target gene PDK4 expression, dose response, C2C12 myotubes, RT-qPCR, cherry-pick; 45 tested, under 10 active; PGC-1a adenovirus, PDK4 mRNA qPCR; shares compounds with PGC1a acetyl inh; PDK4 expression increase, % at 19.5 µM;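 active = fitted curve reaching a 40% PDK4 expression rise at or below the top valid tested dose; inconclusive = no clear call, values can overlap the other calls; inactive = the rest, including shifts the wrong way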
AID977621: wild-type E. coli growth inhibition versus H69 humanized strain – H69 mutant RFP, wild-type GFP, cherry-pick, dose response; shares compounds with rRNA inh HTS; fluorescence, 24 h; activity change, negative = inhibition at 50 µM; 1,900 tested, under 10 active; AID 977621;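 active = Wild-type ribosome reporter drop at least double the humanized mutant ribosome reporter drop, growth loss under a set limit; inconclusive = no clear call, values can overlap the other calls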;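 note: wild-type GFP and H69 mutant RFP strains grown together 50/50 in each well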
AID977628: growth of wild-type and h24-humanized E. coli strains – h24 mutant RFP vs wild-type GFP, cherry-pick, dose response; shares compounds with rRNA inh HTS; E. coli WT GFP strain growth, fluorescence, 24 h; activity change, negative = inhibition at 50 µM; 1,900 tested, under 10 active;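 active = compound lowering the normal-ribosome reporter at least twice as much as the humanized-ribosome reporter, growth loss under a set limit; inconclusive = no clear call, values can overlap the other calls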;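 note: wild-type GFP and h24 humanized RFP strains co-cultured 1 to 1 per well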
Of the large screens only hits and unclear results are named; the others gave an inactive call (follow-up assays come after a bar, where shown); ! = not confirmed by another sample. Hits are enriched below; roughly 3.4% of the tested compounds scored in any of these assays.

CS(=O)(=O)N1CC2(C1)[C@H](c1ccccc1)[C@@H](CO)N2CC1CC1	none
COc1ccc(CNc2cc([N+](=O)[O-])ccc2OC)cc1	rRNA inh HTS -21 (no result: PAX8 reporter) | AID977621 inactive
CCN(CC(=O)NCc1ccc(Cl)cc1)C(=O)CSc1cc(C)ccc1C	none
OC(c1cc(C(F)(F)F)nc2c(C(F)(F)F)cccc12)C1CCCCN1 (centres undefined)	EWS-Fli block 59, LGR2 inh 70 (no result: rRNA inh HTS) | C2C12 COX5a inh inactive | AID743468 inactive
C[C@H]1CN([C@@H](C)CO)C(=O)Cc2cc(NC(=O)CCC(F)(F)F)ccc2O[C@H]1CN(C)Cc1ccc(C(=O)Nc2ccccc2N)cc1	EWS-Fli block 53.4 (no result: SIRT5 inh) | DNA binding inactive
C[C@H]1CN([C@@H](C)CO)C(=O)c2cc(NC(=O)Nc3ccc(C(F)(F)F)cc3)ccc2O[C@H]1CN(C)C(=O)Nc1ccccc1	none
Cc1ccc(S(=O)(=O)N(C)C[C@@H]2Oc3cc(C#Cc4ccncc4)ccc3S(=O)(=O)N([C@@H](C)CO)C[C@H]2C)cc1	EWS-Fli block 53, PGC1a acetyl inh 60, PAX8 reporter 83, SIRT5 inh 15 (no result: rRNA inh HTS, LGR2 inh) | DNA binding inactive | C2C12 COX5a inh inactive | AID743468 inactive
C[C@@H]1CN([C@@H](C)CO)C(=O)c2cc(NS(=O)(=O)c3cccs3)ccc2O[C@@H](C)CCCCO[C@H]1CN(C)C(=O)Nc1ccc(F)cc1	none
CN(CC(=O)Nc1ccc(S(=O)(=O)N2CCCC2)cc1)CC(=O)Nc1ccc(F)c(F)c1F	rRNA inh HTS -32.8 (no result: PGC1a acetyl inh) | AID977621 inactive | AID977628 inconclusive
Cc1ccc(S(=O)(=O)N2CCCN(S(=O)(=O)c3ccccc3Br)CC2)cc1	rRNA inh HTS -17.1 (no result: SIRT5 inh) | AID977621 inactive | AID977628 inconclusive
CCCC(=O)Nc1ccc2c(c1)C(=O)N(C)C[C@@H](OC)[C@@H](C)CN(C(C)=O)[C@H](C)CO2	none (no result: PAX8 reporter)
CC(C)(C)C(=O)Nc1ccc(N=Nc2ccccc2)cc1	EWS-Fli block 59, LGR2 inh 72 | DNA binding inactive
Cn1c(CO)c(-c2ccccc2)c2cc([N+](=O)[O-])ccc21	none (no result: EWS-Fli block, rRNA inh HTS, LGR2 inh, SIRT5 inh)
CCN1CCN(Cc2ccc(NC(=O)c3ccc(C)c(NC(=O)c4c[nH]c5cc(C(F)(F)F)ccc5c4=O)c3)cc2C(F)(F)F)CC1	EWS-Fli block 63!, PGC1a acetyl inh 78!, PAX8 reporter 80, LGR2 inh inconclusive | C2C12 COX5a inh inactive | AID743468 inactive
COC(=O)c1cc(NC(=O)CN(c2cccc(OC)c2)S(=O)(=O)c2ccccc2)ccc1Cl	none (no result: SIRT5 inh)
C=CCSc1cc(C)nc2c(-c3ccccc3)c(C)nn12	rRNA inh HTS -38 | AID977621 inactive | AID977628 inactive
O=S(=O)(c1ccccc1)N1CCCCN2[C@H](CO)[C@H](c3ccc(C#CC4CCCC4)cc3)[C@@H]2C1	none
Cc1ccc(S(=O)(=O)N2CCOCC2)cc1NC(=O)COc1ccc(-c2nnco2)cc1	rRNA inh HTS -19 | AID977621 inactive | AID977628 inconclusive
Cc1c(N=Cc2cc(Br)cc(Br)c2O)cccc1C(=O)O	EWS-Fli block 74 (no result: PGC1a acetyl inh) | DNA binding inactive
C[C@@H]1CN([C@H](C)CO)C(=O)c2cccc(NS(=O)(=O)c3ccccc3)c2O[C@@H]1CN(C)C(=O)Nc1ccc(C(F)(F)F)cc1	none
Cc1ccc(Cn2ncc(Cl)c(Cl)c2=O)cc1	none (no result: EWS-Fli block, SIRT5 inh) | C2C12 COX5a inh inactive | AID743468 inactive
Cc1ccccc1-n1nnnc1Sc1nnnn1-c1ccccc1	PGC1a acetyl inh inconclusive (no result: EWS-Fli block, rRNA inh HTS, PAX8 reporter, LGR2 inh, SIRT5 inh) | C2C12 COX5a inh inactive | AID743468 inactive
C=CC[C@H](O)c1ccc(O)c(F)c1	none (no result: rRNA inh HTS, LGR2 inh)
O=C(NC(c1ccc(F)cc1)c1ccc2ccccc2n1)C1CCN(Cc2cccc(C(F)(F)F)c2)CC1 (centres undefined)	EWS-Fli block 58 (no result: SIRT5 inh) | DNA binding inactive
COCCSc1ccccc1C(=O)Nc1cc(C)on1	PGC1a acetyl inh inconclusive (no result: PAX8 reporter) | C2C12 COX5a inh inactive | AID743468 inactive
CCN(CC)c1nc(Oc2ccc(C(=O)OC)cc2)nc(N2CCOCC2)n1	rRNA inh HTS -15.7 | AID977621 inactive | AID977628 inactive
Cc1ccc(SC(c2ccccc2)C(Cn2cncn2)C(=O)c2ccccc2)cc1 (centres undefined)	none (no result: EWS-Fli block, rRNA inh HTS, PAX8 reporter, LGR2 inh, SIRT5 inh)
C[C@H](CO)N1C[C@H](C)[C@H](CN(C)Cc2ccc(Oc3ccccc3)cc2)Oc2ccc(NC(=O)Cn3cnnn3)cc2CC1=O	EWS-Fli block 54 | DNA binding inactive
N#Cc1cc(Oc2cccc3cccnc23)c(-n2nnc3ccccc32)cc1C#N	none (no result: PAX8 reporter) | C2C12 COX5a inh inactive | AID743468 inactive
CCOc1ccc(S(=O)(=O)Nc2ccc(S(=O)(=O)N3CCCCC3)cc2)cc1	none (no result: EWS-Fli block, PGC1a acetyl inh)
CCCC(=O)N1CC2(CCN(C(=O)NC(C)C)CC2)c2c([nH]c3cc(OC)ccc23)[C@@H]1CO	none (no result: PAX8 reporter, SIRT5 inh)
O=C(NC1CCCCC1)N1CC(=O)N2[C@H](CO)[C@@H](c3ccc(-c4ccccc4)cc3)[C@H]2C1	none
COc1ccccc1-c1cnc2c(c1)C(=O)N([C@H](C)CO)C[C@@H](C)[C@H](CN(C)Cc1ccc(C(=O)O)cc1)O2	none (no result: PAX8 reporter)
COc1cc(CN2CCCC(CO)(Cc3ccccc3F)C2)ccc1O (centres undefined)	none (no result: PGC1a acetyl inh)
CCN(CC)CCNc1ccc(CO)c2oc3cc(Cl)ccc3c(=O)c12	none (no result: LGR2 inh)
CCN(CC)c1nc2cc(OC)ccc2cc1C#N	none (no result: EWS-Fli block, rRNA inh HTS, PAX8 reporter, LGR2 inh, SIRT5 inh)
C[C@@H]1CCCCO[C@H](CN(C)C)[C@H](C)CN([C@H](C)CO)C(=O)c2cc(NC(=O)Nc3ccc(C(F)(F)F)cc3)ccc2O1	none

From PubChem BioAssay
